Results published in PubChem BioAssay (NCATS).
“And” between values parts separate entries of the source, which are not always exact repeats. Equal entries are not always repeated. Records with an inconclusive call do not appear. The source made the active and inactive calls. Unless noted, calls follow the shape of the full dose curve. Where a SMILES comes first, the peptide text is derived from it.

How the values were obtained:
[1] = Cell Viability - LYMP2-026 (AID 989; active = well fitted cell-killing curve with a large enough effect;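 also: cells exposed to compound for 24 h at 37 °C; nearly all actives have a fitted effect of over 50% in size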; also: potency is read from the fitted curve at half-maximal effect)
Method in brief: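 qHTS cytotoxicity: 2500 cells/well, 5 hr 37 C, compound 24 hr 37 C, CellTiter-Glo 30 min RT, luminescence. Tetraoctylammonium bromide positive control. AC50 via standard Hill fit.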

[2] = molecular target: Glucocorticoid receptor (Homo sapiens) (UniProt P04150); assay: qHTS assay for small molecule agonists of glucocorticoid receptor signaling (AID 588532; active = well fitted curve in the direction sought with a large enough effect in the signal ratio, with a control signal flat; the % refers to the signal ratio; also: potency is read from the fitted curve at half-maximal effect;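 as to activation: 100% = dexamethasone at 0.1 µM and 0% = DMSO only wells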); settings: HeLa MMTV-bla, beta-lactamase ratio, agonist, 18 h; activation: stronger effect = higher value, percent of dexamethasone control, DMSO zero
Method in brief: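 MMTV-bla HeLa, beta-lactamase reporter; medium with 1% charcoal/dextran-stripped FBS; cpds up to 92 uM, 18 h, 37 C; CCF4 readout 460/530 nm; Hill fit → EC50, efficacy vs 0.1 uM dexamethasone = 100%.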

[3] = molecular target: Peroxisome proliferator-activated receptor delta (Homo sapiens) (UniProt Q03181); assay: qHTS assay for small molecule agonists of peroxisome proliferator-activated receptor delta signaling (AID 588534);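 also: 0% = DMSO basal wells and 100% = positive control agonist at 10 µM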
Method in brief: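 Titration series tested in agonist mode on beta-lactamase reporter cells; 18 hrs at 37 C after a 5 hr pre-incubation. Readout: CCF4 fluorescence, 2 hrs RT. Hill equation gives EC50 and maximal response.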

[4] = molecular target: Vitamin D3 receptor (Homo sapiens) (UniProt P11473); assay: qHTS assay for small molecule antagonists of vitamin D receptor signaling (AID 588541); also: potency is read from the fitted curve at half-maximal effect;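 as to activity change, negative = inhibition: receptor activated by calcitriol during compound treatment; % is scaled to controls: 0 for no effect and ±100 for the full control effect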
Method in brief: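 VDR-UAS-bla HEK293T cells (2000/well, 2% charcoal-stripped FBS) were treated with titrated compounds plus 1-alpha,25-dihydroxyvitamin D3 (50 nM or 3 nM final) for 16 h at 37 C. CCF4 beta-lactamase fluorescence was read; Hill fits gave IC50.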

[5] = molecular target: Vitamin D3 receptor (Homo sapiens) (UniProt P11473); assay: qHTS assay for small molecule agonists of vitamin D receptor signaling (AID 588543);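 also: 0% = DMSO basal and 100% = reference agonist control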
Method in brief: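 Agonist-mode beta-lactamase reporter: HEK293T VDR-UAS-bla cells in charcoal-stripped 2% FBS, compound series 16 h 37 C, CCF4 2 h RT. EC50 from Hill fit, scaled against DMSO and 50 nM calcitriol control.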

[6] = molecular target: Retinoic acid receptor RXR-alpha (Homo sapiens) (UniProt P19793); assay: qHTS assay for small molecule agonists of retinoid X receptor alpha signaling (AID 588544); also: potency is read from the fitted curve at half-maximal effect;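 as to activation: 0% = DMSO basal wells and 100% = reference agonist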
[7] = molecular target: Thyroid hormone receptor beta (Homo sapiens) (UniProt P10828); assay: qHTS assay for small molecule agonists of thyroid hormone receptor beta signaling (AID 588545); also: potency is read from the fitted curve at half-maximal effect
Method in brief: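 In this cell-based screen, titrated compounds act on HEK 293 cells held in medium with 2% charcoal/dextran FBS, NEAA and pyruvate for 18 hrs at 37 C. Responses are expressed relative to T3 (10 nM) as 100% and basal DMSO as 0%.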

[8] = qHTS assay for small molecule antagonists of retinoid X receptor alpha signaling (AID 588546; active = well fitted inhibition curve with a large enough effect in the signal ratio, with a control signal flat, not every such curve was filed as active; the % refers to the signal ratio; also: potency is read from the fitted curve at half-maximal effect); settings: HEK293T RXRa-UAS-bla, beta-lactamase ratio, antagonist mode; measured here: W530 green channel, cytotoxicity proxy
Method in brief: (§1)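 Beta-lactamase reporter inhibition, read as CCF4 fluorescence ratio (ex 405, em 460/530 nm) after 2 h at RT. HEK293T UAS-bla cells, 2500/well, were stimulated with 9-cis-RA at 500 or 100 nM final alongside test compound for 18 h at 37 C.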

[9] = molecular target: Thyroid hormone receptor beta (Homo sapiens) (UniProt P10828); assay: qHTS assay for small molecule antagonists of thyroid hormone receptor beta signaling (AID 588547; active = well fitted inhibition curve with a large enough effect in the signal ratio, with a control signal flat, not every such curve was filed as active; the % refers to the signal ratio;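 also: cells stimulated with 0.4 nM T3 agonist during compound exposure; % is scaled to controls: 0 for no effect and ±100 for the full control effect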); settings: TR-UAS-bla HEK293, beta-lactamase ratio, antagonist mode, 18 h
Method in brief: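 TR-UAS-bla GripTite HEK293 cells in 2% charcoal/dextran FBS medium were preincubated 4 h at 37 C, given compound (0.59 nM to 92 uM) plus 0.4 nM T3 (final) for 18 h, then CCF4 for 2 h at RT; Hill fit gave IC50.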

[10] = qHTS assay for small molecule agonists of the antioxidant response element (ARE) signaling pathway (AID 651741; active = well fitted activation curve with a large enough effect in the signal ratio; the % refers to the signal ratio; also: potency is read from the fitted curve at half-maximal effect; as to activation: % of control where 0% means no effect)
Method in brief: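 Beta-lactamase reporter expression driven by the antioxidant response element in HepG2 cells was detected by fluorescence with LiveBLAzer B/G FRET substrate (2 h, room temperature) following 16 h compound treatment at 37 C.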

[11] = qHTS assay for small molecule disruptors of the mitochondrial membrane potential - 1 hr assay (AID 651754); also: nearly all actives have a fitted effect of over 35% in size; also: potency is read from the fitted curve at half-maximal effect
Method in brief: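 Read-out: dye fluorescence at 490 nm ex/535 nm em (monomers) and 540 nm ex/590 nm em (aggregates) in HepG2 cells. Compound exposure 1 hr at 37C, followed by 30 min dye loading.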

[12] = molecular target: Nuclear receptor subfamily 1 group I member 2 (Rattus norvegicus) (UniProt Q9R1A7); assay: qHTS assay for small molecule activators of the rat pregnane X receptor (rPXR) signaling pathway (AID 651751; call rule not given here; also: 0% is about no effect); settings: rPXR reporter cells, luciferase (One-Glo), 24 h
[13] = qHTS assay for small molecule activators of the human pregnane X receptor (PXR) signaling pathway (AID 720659; call rule not given here; also: 0% is about no effect)
[14] = NFAT Signaling Pathway (AID 444; active = well fitted curve in either direction with a large enough effect, not every such curve was filed as active;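 also: carbachol stimulus at about its EC50 of 1 µM final; % is scaled to controls: 0 for no effect and ±100 for the full control effect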); settings: Jurkat NFAT-bla M1, carbachol, beta-lactamase ratio, 5 h; at 17.2 µM (top of the series) unless noted
Method in brief: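 Jurkat cells carrying an NFAT-driven β-lactamase reporter and co-transfected muscarinic M1 receptor were treated with compound plus carbachol (1 uM final, an EC50 level) for 5 h at 37 °C. CCF4 loading followed for 1 h at RT; 460/530 nm ratio gave %activity.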

[15] = Stat Signaling Pathway (AID 446; active = well fitted curve in either direction with a large enough effect, not every such curve was filed as active;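 also: ME-180 cervical cancer cells given 40 pM IL-6 alongside compound; SIE-controlled beta-lactamase reporter measured as 460/530 nm FRET emission ratio; % is scaled to controls: 0 for no effect and ±100 for the full control effect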)
Method in brief: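 Emission at 460 and 530 nm (excitation 405 nm) reports SIE-controlled beta-lactamase in ME-180 cells. Cells received compound with 40 pM IL-6 for 5 hrs at 37 C; data scaled between 300 pM IL-6 and 125 nM JAK-inhibitor controls.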

[16] = molecular target: 3',5'-cyclic-AMP phosphodiesterase 4B (Homo sapiens) (UniProt Q07343); assay: qHTS Assay for Inhibitors of PDE-IV (AID 607; active = well fitted activation curve with a large enough effect in the main read-out, with a control signal flat, not every such curve was filed as active; also: % of control where 0% means no effect)
Method in brief: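 The readout is membrane depolarisation from a cAMP-sensing CNG channel, detected with a potential dye at ex 535/em 590. Cells were HEK293-derived (endogenous PDE-IV) at 1000 cells/well, titrated up to 22.9 uM final.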

[17] = molecular target: Bile acid receptor (Homo sapiens) (UniProt Q96RI1); assay: qHTS assay for small molecule agonists of farnesoid X receptor signaling (AID 588527); settings: HEK293T FXR-UAS-bla, beta-lactamase ratio, 16 h; activation: stronger effect = higher value; also: potency is read from the fitted curve at half-maximal effect;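 as to activation: 0% = vehicle basal and 100% = reference agonist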
Method in brief: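 Read-out: beta-lactamase reporter fluorescence with CCF4 substrate in GeneBLAzer FXR-UAS-bla HEK293T cells, after 16 h compound exposure at 37 C. Response scaled between DMSO basal (0%) and chenodeoxycholic acid at 100 uM (100%).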

[18] = qHTS assay for small molecule activators of the nuclear factor-kappa B (NF-kB) signaling pathway (AID 651749; active = well fitted activation curve with a large enough effect in the signal ratio; the % refers to the signal ratio; also: potency is read from the fitted curve at half-maximal effect; as to activation: % of control where 0% means no effect); settings: NF-kB-bla ME-180 cells, beta-lactamase FRET ratio, 16 h; activation: stronger effect = higher value
Method in brief: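 Beta-lactamase reporter expression, controlled by NF-kB response elements in ME-180 cells, was quantified fluorometrically via FRET disruption; cells at 2,000/well had been incubated with 23 nL test compound for 16 hr.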

[19] = molecular target: Glucocorticoid receptor (Homo sapiens) (UniProt P04150); assay: qHTS assay for small molecule antagonists of glucocorticoid receptor signaling (AID 588533; active = well fitted inhibition curve with a large enough effect in the signal ratio, with a control signal flat, not every such curve was filed as active; the % refers to the signal ratio;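 also: cells stimulated with 2 nM dexamethasone as agonist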; also: potency is read from the fitted curve at half-maximal effect)
Method in brief: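 Antagonist-mode qHTS: compound titrations added to GRE-bla HeLa cells, then dexamethasone 2 nM final; 18 h, 37 C. CCF4 FRET fluorescence normalized to dexamethasone and DMSO; IC50 from Hill fit.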

[20] = molecular target: Retinoic acid receptor RXR-alpha (Homo sapiens) (UniProt P19793); assay: qHTS assay for small molecule antagonists of retinoid X receptor alpha signaling (AID 588546); settings: HEK293T RXRa-UAS-bla, beta-lactamase ratio, antagonist mode; also: potency is read from the fitted curve at half-maximal effect
Method in brief: as §1

Sequence of Peroxisome proliferator-activated receptor delta (Homo sapiens) (Q03181 whole entry, looked up): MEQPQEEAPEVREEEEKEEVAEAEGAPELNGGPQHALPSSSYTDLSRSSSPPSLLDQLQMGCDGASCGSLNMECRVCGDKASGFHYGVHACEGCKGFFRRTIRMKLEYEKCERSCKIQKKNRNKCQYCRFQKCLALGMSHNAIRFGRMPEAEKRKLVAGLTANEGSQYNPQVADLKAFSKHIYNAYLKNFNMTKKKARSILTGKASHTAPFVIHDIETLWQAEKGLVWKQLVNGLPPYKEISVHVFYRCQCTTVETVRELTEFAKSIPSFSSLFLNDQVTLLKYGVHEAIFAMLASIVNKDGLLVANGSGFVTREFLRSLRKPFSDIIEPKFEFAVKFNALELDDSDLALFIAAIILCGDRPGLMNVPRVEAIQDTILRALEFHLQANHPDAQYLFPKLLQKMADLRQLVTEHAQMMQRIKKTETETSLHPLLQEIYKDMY
Sequence of Thyroid hormone receptor beta (Homo sapiens) (P10828 whole entry, looked up): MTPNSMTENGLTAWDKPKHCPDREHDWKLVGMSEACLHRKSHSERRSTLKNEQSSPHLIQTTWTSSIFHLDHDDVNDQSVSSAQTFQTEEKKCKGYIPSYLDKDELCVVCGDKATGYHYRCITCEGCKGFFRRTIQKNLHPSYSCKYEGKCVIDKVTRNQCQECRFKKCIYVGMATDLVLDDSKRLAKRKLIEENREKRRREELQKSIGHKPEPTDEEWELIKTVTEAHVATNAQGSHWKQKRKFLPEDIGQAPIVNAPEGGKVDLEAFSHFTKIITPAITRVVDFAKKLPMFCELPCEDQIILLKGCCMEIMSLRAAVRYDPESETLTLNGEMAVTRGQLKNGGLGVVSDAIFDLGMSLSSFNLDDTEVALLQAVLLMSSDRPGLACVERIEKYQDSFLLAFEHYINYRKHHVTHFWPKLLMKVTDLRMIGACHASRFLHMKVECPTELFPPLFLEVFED
Sequence of Vitamin D3 receptor (Homo sapiens) (P11473 whole entry, looked up): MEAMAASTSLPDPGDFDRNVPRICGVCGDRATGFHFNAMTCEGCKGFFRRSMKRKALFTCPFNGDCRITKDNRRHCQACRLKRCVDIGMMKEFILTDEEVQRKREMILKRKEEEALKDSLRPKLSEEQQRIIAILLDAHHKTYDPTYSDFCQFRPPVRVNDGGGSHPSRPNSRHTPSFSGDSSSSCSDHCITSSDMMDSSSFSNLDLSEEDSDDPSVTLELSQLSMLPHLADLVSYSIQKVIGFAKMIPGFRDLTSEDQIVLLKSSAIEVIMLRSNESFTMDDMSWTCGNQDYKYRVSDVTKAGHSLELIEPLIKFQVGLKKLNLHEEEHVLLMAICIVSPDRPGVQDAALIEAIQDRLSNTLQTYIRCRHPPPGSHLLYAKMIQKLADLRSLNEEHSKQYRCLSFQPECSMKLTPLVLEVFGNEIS
Sequence of Retinoic acid receptor RXR-alpha (Homo sapiens) (P19793 whole entry, looked up): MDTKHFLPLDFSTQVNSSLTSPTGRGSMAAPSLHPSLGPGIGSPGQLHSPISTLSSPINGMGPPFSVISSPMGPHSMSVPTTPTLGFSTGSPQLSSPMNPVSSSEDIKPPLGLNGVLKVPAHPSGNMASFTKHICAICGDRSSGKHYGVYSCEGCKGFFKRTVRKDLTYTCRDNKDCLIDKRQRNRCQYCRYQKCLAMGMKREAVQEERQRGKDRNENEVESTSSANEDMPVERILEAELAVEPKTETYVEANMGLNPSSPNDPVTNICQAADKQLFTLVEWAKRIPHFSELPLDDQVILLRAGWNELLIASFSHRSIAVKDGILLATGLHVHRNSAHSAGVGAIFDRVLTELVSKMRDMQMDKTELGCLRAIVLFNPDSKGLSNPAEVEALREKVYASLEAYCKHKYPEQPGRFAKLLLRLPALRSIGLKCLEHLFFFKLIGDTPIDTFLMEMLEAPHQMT
Sequence of Bile acid receptor (Homo sapiens) (Q96RI1 whole entry, looked up): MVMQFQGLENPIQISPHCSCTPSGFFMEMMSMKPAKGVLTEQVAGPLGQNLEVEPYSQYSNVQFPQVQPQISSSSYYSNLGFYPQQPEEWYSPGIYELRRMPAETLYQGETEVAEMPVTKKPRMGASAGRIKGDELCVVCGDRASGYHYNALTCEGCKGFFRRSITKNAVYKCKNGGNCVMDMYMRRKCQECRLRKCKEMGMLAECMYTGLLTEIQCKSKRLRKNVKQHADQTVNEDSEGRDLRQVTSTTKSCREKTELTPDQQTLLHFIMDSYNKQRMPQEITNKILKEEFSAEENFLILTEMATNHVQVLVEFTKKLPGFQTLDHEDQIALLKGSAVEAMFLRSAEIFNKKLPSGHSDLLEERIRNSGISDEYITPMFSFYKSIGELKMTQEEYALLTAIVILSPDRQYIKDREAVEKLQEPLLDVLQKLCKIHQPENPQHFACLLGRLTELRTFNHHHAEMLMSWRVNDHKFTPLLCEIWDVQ
Sequence of 3',5'-cyclic-AMP phosphodiesterase 4B (Homo sapiens) (Q07343 whole entry, looked up): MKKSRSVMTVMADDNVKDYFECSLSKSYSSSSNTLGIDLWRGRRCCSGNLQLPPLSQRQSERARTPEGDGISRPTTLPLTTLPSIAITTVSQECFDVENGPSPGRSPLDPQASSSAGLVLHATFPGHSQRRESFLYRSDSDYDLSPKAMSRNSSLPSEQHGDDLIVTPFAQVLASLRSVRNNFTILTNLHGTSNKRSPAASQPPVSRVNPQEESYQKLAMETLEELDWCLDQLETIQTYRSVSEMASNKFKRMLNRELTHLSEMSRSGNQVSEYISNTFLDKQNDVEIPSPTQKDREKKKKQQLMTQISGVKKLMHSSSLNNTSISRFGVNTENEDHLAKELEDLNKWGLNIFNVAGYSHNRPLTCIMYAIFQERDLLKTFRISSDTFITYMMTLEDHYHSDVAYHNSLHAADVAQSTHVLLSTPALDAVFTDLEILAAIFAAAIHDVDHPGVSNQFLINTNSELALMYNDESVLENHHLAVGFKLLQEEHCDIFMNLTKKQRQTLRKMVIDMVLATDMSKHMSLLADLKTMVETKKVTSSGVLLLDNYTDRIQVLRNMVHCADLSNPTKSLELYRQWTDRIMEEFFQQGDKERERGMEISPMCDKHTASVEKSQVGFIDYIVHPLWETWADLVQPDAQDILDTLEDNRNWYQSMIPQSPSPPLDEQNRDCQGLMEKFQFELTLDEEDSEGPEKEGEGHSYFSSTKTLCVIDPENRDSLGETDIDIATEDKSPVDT
Sequence of Glucocorticoid receptor (Homo sapiens) (P04150 whole entry, looked up): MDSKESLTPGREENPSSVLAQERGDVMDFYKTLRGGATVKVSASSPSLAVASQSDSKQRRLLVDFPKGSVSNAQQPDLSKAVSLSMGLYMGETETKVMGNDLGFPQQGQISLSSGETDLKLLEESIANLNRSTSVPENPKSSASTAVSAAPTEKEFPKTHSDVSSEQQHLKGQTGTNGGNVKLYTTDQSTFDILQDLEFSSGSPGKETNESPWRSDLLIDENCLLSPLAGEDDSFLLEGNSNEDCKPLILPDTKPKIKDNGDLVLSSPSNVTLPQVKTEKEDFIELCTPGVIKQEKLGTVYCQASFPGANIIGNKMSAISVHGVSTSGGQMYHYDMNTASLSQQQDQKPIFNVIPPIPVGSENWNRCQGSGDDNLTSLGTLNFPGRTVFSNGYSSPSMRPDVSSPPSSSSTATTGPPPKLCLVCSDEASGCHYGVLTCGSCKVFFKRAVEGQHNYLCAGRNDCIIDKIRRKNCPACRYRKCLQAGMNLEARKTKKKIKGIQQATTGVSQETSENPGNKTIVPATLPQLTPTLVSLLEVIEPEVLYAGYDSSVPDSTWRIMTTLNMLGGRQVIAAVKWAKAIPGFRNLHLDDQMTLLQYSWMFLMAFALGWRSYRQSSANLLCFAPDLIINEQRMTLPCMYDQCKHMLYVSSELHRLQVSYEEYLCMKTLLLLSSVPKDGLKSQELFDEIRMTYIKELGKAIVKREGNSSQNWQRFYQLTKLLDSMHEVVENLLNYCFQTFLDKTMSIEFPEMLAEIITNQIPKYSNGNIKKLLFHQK
Sequence of Nuclear receptor subfamily 1 group I member 2 (Rattus norvegicus) (Q9R1A7 whole entry, looked up): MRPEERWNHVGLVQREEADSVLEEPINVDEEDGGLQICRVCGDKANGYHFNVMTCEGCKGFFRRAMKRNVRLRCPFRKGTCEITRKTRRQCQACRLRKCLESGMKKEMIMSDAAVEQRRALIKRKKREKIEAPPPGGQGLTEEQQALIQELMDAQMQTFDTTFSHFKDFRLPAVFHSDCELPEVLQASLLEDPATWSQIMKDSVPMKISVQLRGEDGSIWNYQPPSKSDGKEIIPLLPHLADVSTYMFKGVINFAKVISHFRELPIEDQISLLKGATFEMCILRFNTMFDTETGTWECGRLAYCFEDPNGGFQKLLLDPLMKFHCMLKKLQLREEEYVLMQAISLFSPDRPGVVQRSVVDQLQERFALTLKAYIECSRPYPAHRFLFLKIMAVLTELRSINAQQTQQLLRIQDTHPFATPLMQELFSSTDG

O=[N+]([O-])C(Br)Br
inactive: activation [2] -5.74% | outcome [3] | Potency [4] | outcome [5] | Potency [6] | Potency [7] | activity change % (negative = inhibition) [9] 4.06% | Potency [11] | max response [12] 1.81% | outcome [13]
active: Potency [1] 20 µM | Potency [10] 47.3 µM
-6.12%: max response [8]

Oc1cc2c(cc1O)[C@H]1c3ccccc3CN[C@@H]1CC2
inactive: activity change, negative = inhibition [14] -4.87% [at 38 µM] | outcome [15] | outcome [16]

CC(C)C[C@H](NC(=O)[C@@H]1CCCN1C(=O)[C@@H](N)Cc1ccc(O)cc1)C(=O)NCC(N)=O (H-YPLG-NH2)
inactive: activity change, negative = inhibition [14] 14.8% | outcome [15]

CN(C)c1ccc(N=O)cc1
active: Potency [1] 2.51 µM | Potency [10] 13.3 µM
inactive: activation [17] -4.92% | Potency [7]

C(=NC1CCCCC1)=NC1CCCCC1
active: Potency [10] 24.3 µM
inactive: activation [17] 1.63% | outcome [3] | Potency [4] | outcome [5] | Potency [7] | activity change % (negative = inhibition) [9] -20.1% and -3.06% | activation [18] 0.442% and -0.633% | Potency [11] | max response [12] 0.443% and 0.275% | outcome [13]

[Cd+2].[Cl-].[Cl-]
inactive: outcome [5] | Potency [7]

[CH3][Hg][Cl]
active: Potency [1] 5.01 µM | Potency [19] 11.2 µM | Potency [4] 3.16 µM | Potency [20] 2.24 µM | Potency [10] 23.7 µM | Potency [11] 21.1 µM
-30.3%: max response [8]

O=C(Nc1ccncc1)c1c(O)c2ccccc2n(Cc2ccccc2)c1=O
inactive: activity change, negative = inhibition [14] 22.9%

CCOc1ccc(-n2c(O)c(C=Nc3ccc(N(CC)CC)cc3)c(=O)[nH]c2=O)cc1
inactive: outcome [15]

c1ccc2cc3c(cc2c1)-c1cccc2cccc-3c12
inactive: Potency [1] | Potency [11] | max response [12] 5.83% and 4.65%
active: Potency [17] 3.16 µM | Potency [2] 15.8 µM | Potency [6] 2.82 µM | Potency [7] 7.94 µM | Potency [10] 1.88 µM and 1.93 µM | Potency [18] 7.08 µM and 4.47 µM

Oc1c(Br)c(Br)c(Br)c(Br)c1Br
active: Potency [19] 39.8 µM | Potency [11] 33.5 µM
inactive: Potency [1] | activation [2] 3.02% | outcome [3] | outcome [5] | outcome [13]

C#CCO
-7.57%: max response [8]
inactive: Potency [1] | activation [2] 0.566% | Potency [19] | outcome [3] | Potency [4] | outcome [5] | Potency [6] | Potency [7] | max response [20] 24.4% | activity change % (negative = inhibition) [9] -4.81% | max response [12] 1.29% | outcome [13]

N#CSCSC#N
inactive: activation [17] 17.3% | activation [2] 0.19% | Potency [11]
active: Potency [1] 7.94 µM

CCN(CC)CCN=C(C)c1c(O)n(-c2ccccc2OC)c(=O)[nH]c1=O
inactive: activity change, negative = inhibition [14] -15.6% | outcome [15]

FC(F)(F)c1ccc(Cl)cc1
inactive: Potency [1] | activation [17] 3.21% and 2.89% | activation [2] 4.86% | Potency [19] | Potency [4] | outcome [5] | Potency [6] | Potency [7] | max response [20] -8.02% | activity change % (negative = inhibition) [9] 6.64% | Potency [10] | activation [18] 0.334% and 1.17% | Potency [11] | max response [12] -0.484% and -1.67% | outcome [13]
-9.15%: max response [8]

COC1=C[C@H]2[C@@H]3Cc4ccc(OC)c(O)c4[C@@]2(CCN3C)CC1=O
inactive: outcome [16]

CC[C@H](CO)NC(=O)[C@H]1C=C2c3cccc4[nH]cc(c34)C[C@H]2N(C)C1
inactive: outcome [16]

C=C(C)[C@H]1[C@H]2OC(=O)[C@@H]1[C@]1(O)C[C@H]3O[C@]34C(=O)O[C@H]2[C@]14C
inactive: outcome [16]

Oc1cc2c(cc1O)[C@H]1c3ccccc3CN[C@H]1CC2
inactive: outcome [16]

COc1cc2c(cc1OC)-c1c(O)c(OC)cc3c1[C@@H](C2)N(C)CC3
inactive: outcome [16]

OC[C@H]1CCCN2CCCC[C@@H]12
inactive: outcome [16]

COc1cc2c(cc1OC)-c1c(OC)c(OC)c(CO)c3c1[C@H](C2)N(C)CC3
inactive: outcome [16]

O=c1ccc2cc(O[C@@H]3O[C@@H](CO)[C@@H](O)[C@@H](O)[C@H]3O)c(O)cc2o1
inactive: outcome [16]

C[C@H]1CC[C@@H]2[C@@H](C)C(=O)O[C@H]3O[C@@]4(C)CC[C@@H]1[C@]32OO4
inactive: outcome [16]

CC(C)(O)[C@H]1[C@H]2OC(=O)[C@@H]1[C@]1(O)C[C@H]3O[C@]34C(=O)O[C@H]2[C@]14C
inactive: outcome [16]
